# Measurements as given in PubChem BioAssay (NCI).
# Compounds without any hit were thinned out: in the full panel of roughly 83,000, 20% have a hit.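 A percent growth of 40 corresponds to 60% growth inhibition; 0 means no net growth; -100 means all cells died. Active threshold: below 10.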 A number with no mark means an inactive call. The source made the active and inactive calls.
# Test system: HCT-116 colon
# Experiment: NCI-60 one-dose screen, 48 h (100 = growth as untreated, 0 = no growth, -100 = all killed)
# Conditions: 10 µM unless noted
row,SMILES,growth
1,CCn1c(-c2nonc2N)nc2c(C#CC(C)(C)O)ncc(OC[C@H]3CCCNC3)c21,44.5%
2,COc1ccc(C2CC(=O)c3c(O)c(OC)c(OC)c(OC)c3O2)cc1O (centres undefined),7.57% (active)
3,NC1(c2ccc(-c3nc4ccn5c(=O)[nH]nc5c4cc3-c3ccccc3)cc2)CCC1,23.3%
4,CCc1nc(C(N)=O)c(Nc2ccc(N3CCC(N4CCN(C)CC4)CC3)c(OC)c2)nc1NC1CCOCC1,5.33% (active)
5,CC(C)(C)c1ccc(Cn2cc(CSc3nc4ccccc4s3)nn2)cc1,121%
6,COCC(=O)NC/C=C/c1ccc2ncnc(Nc3ccc(Oc4ccc(C)nc4)c(C)c3)c2c1,29.3%
7,COc1ccc(-n2c(=O)c3ccccc3n(Cc3ccc(C(=O)NO)cc3)c2=O)cc1,-19.9% (active)
8,CC(=O)C(C(C)=O)C(c1ccccc1)C(C(C)=O)C(C)=O,91.3%
9,Cc1cc2c(F)c(Oc3ncnn4cc(OC[C@@H](C)OC(=O)[C@H](C)N)c(C)c34)ccc2[nH]1,19.3%
10,O=C(Cn1cncn1)Nc1ccc(-c2nc3ccccc3s2)cc1,95.4%
11,COc1ccc(-c2cc3c(C)nc(N)nc3n(C3CCC(OCCO)CC3)c2=O)cn1 (centres undefined),7.89% (active)
12,COc1cc(OC)c(/C=C/S(=O)(=O)Cc2ccc(OC)c(NCC(=O)O)c2)c(OC)c1,6.42% (active)
13,C=CC(=O)N(C)[C@H]1C[C@H]2OC(C)(C1OC)n1c3ccccc3c3c4c(c5c6ccccc6n2c5c31)C(=O)NC4 (some centres undefined),-48.4% (active)
14,O=C1C=CC2(NN=C(c3ccccc3)N2c2cccc(Cl)c2)c2cccc(O)c21 (centres undefined),54.8%
15,COC(=O)[C@@H](OC)[C@@H]1Cc2cc3cc(OC4CC(OC5CC(O)C(O)C(C)O5)C(O)C(C)O4)c(C)c(O)c3c(O)c2C(=O)[C@H]1OC1CC(OC2CC(OC3CC(C)(O)C(O)C(C)O3)C(O)C(C)O2)C(O)C(C)O1 (some centres undefined),3.51% (active)
16,O=C(O)c1ccc(Nc2ncc3c(n2)-c2ccc(Cl)cc2C(c2c(F)cccc2F)=NC3)cc1,43.6%
17,CC(C)Nc1cc(-c2c[nH]c(C(=O)N[C@H](CO)c3cccc(Cl)c3)c2)c(Cl)cn1,15.7%
18,CCN(CC)CCNC(=O)c1c(C)[nH]c(/C=C2\C(=O)Nc3ccc(F)cc32)c1C,-59.4% (active)
19,COc1cccc2cc(-c3nc(C4CCC(C(=O)O)CC4)n4ncnc(N)c34)[nH]c12 (centres undefined),26.3%
20,O=C(c1ccc(/C=C/c2n[nH]c3ccccc23)cc1)N1CCNCC1,17.7%
21,COc1cc(-c2nc(C(=O)NCC(=O)O)nn2-c2ccc(Cl)cc2)cc(OC)c1OC,103%
22,CC1CCC(n2cnc3c(Cl)ncnc32)O1 (centres undefined),89.3%
23,N#Cc1cc2[nH]c3ccc(OC(F)(F)F)cc3c2oc1=O,81.2%
24,COc1ccc(-c2cnc(-c3ccc(Cl)cc3)[nH]2)cc1OC,98.6%
25,COc1ccc2c(CCCCC(c3ccccc3)c3ccccc3)c3[n+](cc2c1OC)CCc1cc2c(cc1-3)OCO2,-52.8% (active)

# Test system: HCC-2998 colon
# Experiment: as above
# Conditions: 10 µM
row,SMILES,growth
1,COC(=O)[C@@H](NC(=O)[C@@H](OC)[C@@H]1Cc2cc3cc(OC4CC(OC5CC(O)C(O)C(C)O5)C(O)C(C)O4)c(C)c(O)c3c(O)c2C(=O)[C@H]1OC1CC(OC2CC(OC3CC(C)(O)C(O)C(C)O3)C(O)C(C)O2)C(O)C(C)O1)C(C)C (some centres undefined),11.2%
2,Nc1c2c(c(O)c3c1=C(CO)C=N3)=NCCS2=O (centres undefined),-87.8% (active)
3,C=CC[n+]1c(/C=C2\Sc3ccccc3N2C)sc(-c2ccccc2)c1-c1ccccc1,29.4%
4,CC1(C=O)NC(=O)NC1=O (centres undefined),94.7%
5,COc1cc2c3c(c1)nc(C)n3CCC2,99.8%
6,COc1cc2c(Oc3ccc4[nH]c(C)cc4c3F)ncnc2cc1OCCCN1CCCC1,102%
7,CCc1nc2cc(/C=C/C(=O)NO)c(F)cc2c(=O)n1CCc1ccccc1,37.3%
8,CCc1cc2c(c3ccc(C(=O)CBr)cc13)CCCC2,103%
9,COc1cc(F)c(F)c(Nc2ccc(I)cc2F)c1NS(=O)(=O)C1(C[C@H](O)CO)CC1,-23.6% (active)
10,C=CC(=O)Nc1cc2c(Nc3ccc(F)c(Cl)c3)ncnc2cc1C#CC(C)(C)N1CCN(C)CC1,-81.5% (active)
11,CN1CC[C@H](c2c(O)cc(O)c3c(=O)cc(-c4ccccc4Cl)oc23)[C@H](O)C1,-21.1% (active)
12,COc1cc2ncnc(Nc3ccc(F)c(Cl)c3)c2cc1NC(=O)/C=C/CN1CCCCC1,-88% (active)
13,O=C(c1ccccc1)C(c1ccccc1)N1CCOCC1 (centres undefined),102%
14,COc1ccc(CCCc2c3[n+](cc4c(OC)c(OC)ccc24)CCc2cc4c(cc2-3)OCO4)cc1,74%
15,CCn1c(-c2nonc2N)nc2c(C#CC(C)(C)O)ncc(OC[C@H]3CCCNC3)c21,81.4%
16,COc1ccc(C2CC(=O)c3c(O)c(OC)c(OC)c(OC)c3O2)cc1O (centres undefined),12.7%
17,NC1(c2ccc(-c3nc4ccn5c(=O)[nH]nc5c4cc3-c3ccccc3)cc2)CCC1,33.6%
18,CCc1nc(C(N)=O)c(Nc2ccc(N3CCC(N4CCN(C)CC4)CC3)c(OC)c2)nc1NC1CCOCC1,61.4%
19,CC(C)(C)c1ccc(Cn2cc(CSc3nc4ccccc4s3)nn2)cc1,104%
20,COCC(=O)NC/C=C/c1ccc2ncnc(Nc3ccc(Oc4ccc(C)nc4)c(C)c3)c2c1,36.6%

row,SMILES,growth
1,COc1ccc(-n2c(=O)c3ccccc3n(Cc3ccc(C(=O)NO)cc3)c2=O)cc1,34%
2,CC(=O)C(C(C)=O)C(c1ccccc1)C(C(C)=O)C(C)=O,106%
3,Cc1cc2c(F)c(Oc3ncnn4cc(OC[C@@H](C)OC(=O)[C@H](C)N)c(C)c34)ccc2[nH]1,37.5%
4,O=C(Cn1cncn1)Nc1ccc(-c2nc3ccccc3s2)cc1,93.9%
5,COc1ccc(-c2cc3c(C)nc(N)nc3n(C3CCC(OCCO)CC3)c2=O)cn1 (centres undefined),-0.799% (active)
6,COc1cc(OC)c(/C=C/S(=O)(=O)Cc2ccc(OC)c(NCC(=O)O)c2)c(OC)c1,5.81% (active)
7,C=CC(=O)N(C)[C@H]1C[C@H]2OC(C)(C1OC)n1c3ccccc3c3c4c(c5c6ccccc6n2c5c31)C(=O)NC4 (some centres undefined),-48.1% (active)
8,O=C1C=CC2(NN=C(c3ccccc3)N2c2cccc(Cl)c2)c2cccc(O)c21 (centres undefined),90.8%
9,COC(=O)[C@@H](OC)[C@@H]1Cc2cc3cc(OC4CC(OC5CC(O)C(O)C(C)O5)C(O)C(C)O4)c(C)c(O)c3c(O)c2C(=O)[C@H]1OC1CC(OC2CC(OC3CC(C)(O)C(O)C(C)O3)C(O)C(C)O2)C(O)C(C)O1 (some centres undefined),-32.9% (active)
10,O=C(O)c1ccc(Nc2ncc3c(n2)-c2ccc(Cl)cc2C(c2c(F)cccc2F)=NC3)cc1,78.5%
11,CC(C)Nc1cc(-c2c[nH]c(C(=O)N[C@H](CO)c3cccc(Cl)c3)c2)c(Cl)cn1,-10.9% (active)
12,CCN(CC)CCNC(=O)c1c(C)[nH]c(/C=C2\C(=O)Nc3ccc(F)cc32)c1C,1.98% (active)
13,COc1cccc2cc(-c3nc(C4CCC(C(=O)O)CC4)n4ncnc(N)c34)[nH]c12 (centres undefined),23.1%
14,O=C(c1ccc(/C=C/c2n[nH]c3ccccc23)cc1)N1CCNCC1,66.3%
15,COc1cc(-c2nc(C(=O)NCC(=O)O)nn2-c2ccc(Cl)cc2)cc(OC)c1OC,100%
16,CC1CCC(n2cnc3c(Cl)ncnc32)O1 (centres undefined),103%
17,N#Cc1cc2[nH]c3ccc(OC(F)(F)F)cc3c2oc1=O,83.3%
18,COc1ccc(-c2cnc(-c3ccc(Cl)cc3)[nH]2)cc1OC,112%
19,COc1ccc2c(CCCCC(c3ccccc3)c3ccccc3)c3[n+](cc2c1OC)CCc1cc2c(cc1-3)OCO2,-95.7% (active)
